“And” between values parts separate entries of the source, which are not always exact repeats. Equal values may be shown once. Records with an inconclusive call do not appear. Values without a mark were called inactive. The source made the active and inactive calls. Calls come from the whole dose curve; as a rule, active = well fitted curve in the direction sought with a large enough effect in the repeat runs; inconclusive = weak or mixed curves; inactive = no such curve, though single readings can be large; an effect the other way counts as inactive or inconclusive.

A short description of experiment [1]: A CellTox Green Cytotoxicity Assay to monitor cytotoxicity in HepG2 cells - 32 hour (AID 1224883). Note: nearly all actives have a fitted effect of over 50% in size. Note: potency is the fitted concentration of half-maximal effect. The gist of the method:
(§1)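 Cells and non-lytic dye reagent are dispensed together (600 HepG2 cells/well) and incubated 5 h before DMSO compound transfer. Kinetic fluorescence is then recorded in the same wells during 40 h at 37 C.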

Experiment [2] in a line: qHTS RealTime-Glo MT Cell Viability Assay in HepG2 cells - 16 hour (AID 1224885). Note: nearly all actives have a fitted effect of over 50% in size. Note: potency is the fitted concentration of half-maximal effect. In short, it runs like this:
(§2)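 qHTS, HepG2, 600 cells/well, RealTime-Glo (NanoLuc + prosubstrate) added with cells; 5 h preincubation; DMSO compound addition; 37 C; luminescence at 0/8/16/24/32/40 h.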
(In general: qHTS replaces the single test concentration by a dilution series.)

A short description of experiment [3]: qHTS RealTime-Glo MT Cell Viability Assay in HEK293 cells - 24 hour (AID 1224886). For activity change, negative = cytotoxicity: top concentration of the series differs between compounds. Note: nearly all actives have a fitted effect of over 50% in size. Note: potency is the fitted concentration of half-maximal effect. In short, it runs like this:
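Assay medium contained NanoLuc luciferase plus cell-permeant prosubstrate, added with HEK293 cells at 600 cells/well. After 5 h at 37 C/5% CO2 compounds were added; plates stayed at 37 C for 40 h with serial luminescence reads.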

Experiment [4] can be described thus: qHTS RealTime-Glo MT Cell Viability Assay in HEK293 cells - 8 hour (AID 1224887). For activity change, negative = cytotoxicity: top concentration of the series differs between compounds. Note: nearly all actives have a fitted effect of over 50% in size. Note: potency is the fitted concentration of half-maximal effect. The gist of the method:
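Real-time viability in HEK293: signal arises when living cells convert a prosubstrate for NanoLuc in the medium, so luminescence tracks viable cell number. Compound (23 nL, DMSO) added 5 h post-seeding; kinetic reads at 0–40 h, 37 C.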

Experiment [5] can be described thus: A CellTox Green Cytotoxicity Assay to monitor cytotoxicity in HEK293 cells - 16 hour (AID 1224888). Note: nearly all actives have a fitted effect of over 35% in size. Note: potency is the fitted concentration of half-maximal effect. In short, it runs like this:
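Cells (HEK293, 600/well) and dye reagent are dispensed together. After 5 h at 37 C, 23 nL compound is pinned in. Plates stay at 37 C for 40 h with fluorescence read at 0h, 8h, 16h, 24h, 32h and 40h.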

Experiment [6] is described as follows: qHTS RealTime-Glo MT Cell Viability Assay in HepG2 cells - 0 hour (AID 1224889). Note: nearly all actives have a fitted effect of over 50% in size. In short, it runs like this: as §2
Experiment [7] can be described thus: A CellTox Green Cytotoxicity Assay to monitor cytotoxicity in HepG2 cells - 8 hour (AID 1224890). Note: nearly all actives have a fitted effect of over 45% in size. Note: potency is the fitted concentration of half-maximal effect. In short, it runs like this:
as §1

Experiment [8] in a line: qHTS assay to identify small molecule antagonists of the estrogen receptor alpha (ER-alpha) signaling pathway using the BG1 cell line in the presence of 0.1 nM 17-beta-estradiol - cell viability counter screen (AID 1259241). Note: nearly all actives have a fitted effect of over 40% in size. Note: potency is the fitted concentration of half-maximal effect. In short, it runs like this: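 VM7Luc4E2, 4,000 cells/well, phenol red-free medium + 10% charcoal-stripped FBS; 24 hr plating; cpd + 0.1 nM E2 final, 22 hr 37C/5% CO2; CellTiter-Fluor 30 min, fluorescence.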

The nature of experiment [9]: qHTS assay to identify small molecule antagonists of the androgen receptor (AR) signaling pathway using the MDA cell line in the presence of 0.5 nM R1881 - cell viability counter screen (AID 1259242). Note: nearly all actives have a fitted effect of over 45% in size. Note: potency is the fitted concentration of half-maximal effect. The gist of the method: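 Steps: plate MDA-kb2 cells, rest 5 hr at 37C without CO2; pin in compounds in DMSO; add R1881 to 0.5 nM final; incubate 16 hr; add CellTiter-Fluor, 30 min; read fluorescence.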
% is set by controls: 0 for no effect and ±100 for the full control effect.

On to `COC(=O)c1cc(Cl)ccc1OC`, for which the Potency entry in [1], in [2], in experiment [3], in experiment [4], in [5] and in experiment [6] was “inactive” in each case. In addition, the Potency result in experiment [7], in experiment [8] and in [9] was “inactive” in each case.

Turning to `[O-][n+]1ccccc1SSc1cccc[n+]1[O-]`, the Potency in experiment [1] is 0.585 µM (active); in experiment [2], 0.233 µM (active); in experiment [3], 1.31 µM (active); in [5], 8.27 µM (active); in experiment [7] it was 10.4 µM (active); in experiment [8] it was 0.411 µM (active). Besides, in experiment [9], the Potency was 0.326 µM (active). For the same compound, in [6], the activity change, negative = cytotoxicity was -1.89% [at 15.8 µM].

Regarding `O=c1[nH]sc2ccccc12`, the Potency is 34.7 µM (active) in [1]; 21.9 µM (active) in experiment [2]; 38.9 µM (active) in experiment [3]; 49 µM (active) in experiment [7]; 61.1 µM (active) in experiment [8]. Moreover, the Potency result in [6] is “inactive”.

Consider `NC(=O)CC[C@@H]1NC(=O)[C@H](Cc2ccccc2)NC(=O)[C@H](Cc2ccc(O)cc2)NC(=O)CCSSC[C@@H](C(=O)N2CCC[C@H]2C(=O)N[C@@H](CCCN=C(N)N)C(=O)NCC(N)=O)NC(=O)[C@H](CC(N)=O)NC1=O`, for which the Potency entry in experiment [1], in experiment [2], in [3], in [4], in experiment [5] and in [6] was “inactive” in each case. The Potency entry in [7], in experiment [8] and in experiment [9] was “inactive” throughout.

As for `CC(C)C(C)(C)C(C)(C)C(C)(C)S`, the Potency entry in experiment [1], in experiment [2], in [7], in [8] and in experiment [9] was “inactive” throughout.

For the compound `CCCCCCCCCCCCCCCS(=O)(=O)Oc1ccccc1`, the Potency entry in [1], in experiment [2], in experiment [5], in experiment [6], in [7] and in [8] was “inactive” each time.

As to `CC1=NC(C)OC1C` (stereo not given), the Potency result in experiment [1], in [2], in [5], in experiment [6], in experiment [7] and in [8] was “inactive” throughout. Further, the Potency entry in experiment [9] is “inactive”.

For the compound `On1ccccc1=S`, the Potency in experiment [1] was 0.385 µM (active); in experiment [8], 9.59 µM (active). For the same compound, the Potency result in experiment [5], in experiment [6] and in experiment [7] was “inactive” throughout.

Take `CCCCCCCCCOC(=O)c1ccc(O)cc1`: the Potency in experiment [1] was 48.3 µM (active); in experiment [3], 38.3 µM (active); in experiment [4] it was 38.3 µM (active); in experiment [5], 38.3 µM (active). Moreover, the Potency entry in experiment [6] and in [7] was “inactive” in each case.

As for `CC(=O)S[C@@H]1CC2=CC(=O)CC[C@]2(C)[C@H]2CC[C@@]3(C)[C@@H](CC[C@@]34CCC(=O)O4)[C@H]12`, in [1], the Potency is 54.9 µM (active). Also, the Potency entry in experiment [5], in [6], in experiment [7], in experiment [8] and in experiment [9] was “inactive” in each case.

Take `CCCCCCCCCCCCCCCC[N+](C)(C)CCN(Cc1ccc(OC)cc1)c1ncccn1`: the Potency was 6.74 µM (active) in [1]; 8.49 µM (active) in [2]; 2.13 µM (active) in experiment [4]; 19 µM (active) in experiment [5]; 19 µM (active) in experiment [7]. Also, the Potency result in experiment [6] and in experiment [8] was “inactive” each time.

In the case of `Oc1ccc(Cl)cc1Sc1cc(Cl)ccc1O`, the Potency is 48.9 µM (active) and 26.8 µM (active) in experiment [1]; 19.5 µM (active) and 23.9 µM (active) in experiment [3]; 24.5 µM (active) in [4]; 29.8 µM (active) in experiment [9]. In addition, the Potency result in [6] and in [8] was “inactive” throughout.

`C=CC(=O)OCC(CO)(COCC(COC(=O)C=C)(COC(=O)C=C)COC(=O)C=C)COC(=O)C=C`: the Potency in experiment [1] is 21.6 µM (active); in experiment [2] it was 5.43 µM (active); in [8], 15.2 µM (active); in [9] it was 3.03 µM (active). Further, the Potency entry in [6] and in experiment [7] was “inactive” in each case.

For the compound `COc1cc(-c2ccc(N=C=O)c(OC)c2)ccc1N=C=O`, the Potency result in experiment [1], in experiment [2], in experiment [5], in [6], in experiment [7] and in experiment [8] was “inactive” in each case. Also, the Potency result in experiment [9] was “inactive”.

With `Cc1[nH]cnc1C[C@H]1CCc2c(C)c3ccccc3n2C1=O`, the figures for the Potency in experiment [1] and in experiment [3] were 38 µM (active) and 33.8 µM (active), respectively. Further, the Potency entry in experiment [5], in experiment [6] and in experiment [8] was “inactive” in each case.

Regarding `CCOc1ccc2nc3cc(N)ccc3c(N)c2c1`, the Potency in experiment [1] was 16.9 µM (active). Further, the Potency entry in [4], in [5], in experiment [6] and in [7] was “inactive” throughout.

In the case of `Fc1ccc(C(c2ccc(F)cc2)N2CCN(C/C=C/c3ccccc3)CC2)cc1`, the Potency result in [1], in [5], in experiment [6], in experiment [7] and in experiment [8] was “inactive” each time.

`CCCCC(CC)COC(=O)c1ccccc1C(=O)O` (stereo not given): the Potency entry in experiment [1], in experiment [4], in experiment [5], in [7], in experiment [8] and in [9] was “inactive” each time.

For `COc1cccc2c1C(=O)c1c(O)c3c(c(O)c1C2=O)C[C@@](O)(C(=O)CO)C[C@@H]3O[C@H]1C[C@H](N)[C@H](O[C@@H]2CCCCO2)[C@H](C)O1`, the Potency was 1.69 µM (active) in experiment [1], 0.338 µM (active) in experiment [3], 23.9 µM (active) in [7] and 13.3 µM (active) in experiment [8]. The Potency entry in experiment [4], in experiment [5] and in experiment [6] was “inactive” in each case.

For the compound `O=C(Oc1cccc2cccnc12)c1ccccc1`, in experiment [1], the Potency was 0.338 µM (active). In addition, the Potency entry in [2], in [4], in experiment [5], in [6], in experiment [7] and in experiment [8] was “inactive” throughout.

`C[C@@H](NCCCc1cccc(C(F)(F)F)c1)c1cccc2ccccc12`: the Potency is 15.1 µM (active) in experiment [1]; 23.9 µM (active) in experiment [3]; 23.9 µM (active) in [5]; 21.3 µM (active) in [7]; 23.7 µM (active) in experiment [9]. Further, in experiment [8], the Potency entry is “inactive”.

On to `Cc1cc(O)c(Cl)c(C)c1Cl`, for which the Potency in experiment [1] was 54.9 µM (active). Besides, the Potency result in experiment [2], in experiment [3], in experiment [6], in experiment [8] and in experiment [9] was “inactive” throughout.

For `CCC1OCC(COc2ccc(Oc3ccccc3)cc2)O1` (stereo not given), the Potency entry in [1], in experiment [2], in [5], in experiment [6], in [7] and in experiment [8] was “inactive” each time. Further, the Potency result in experiment [9] is “inactive”.

Turning to `COc1ccc(C(=O)/C(Br)=C\C(=O)O)cc1`, the Potency was 13.8 µM (active) in experiment [1] and 38.9 µM (active) in [3]. Further, the Potency entry in experiment [5], in [6], in experiment [7] and in experiment [8] was “inactive” each time.

For the compound `O=S1(=O)CC(Cl)(Cl)C(Cl)(Cl)C1`, the Potency in [1] is 7.76 µM (active); in experiment [2] it was 6.92 µM (active); in experiment [4], 12.3 µM (active); in experiment [7] it was 13.8 µM (active); in experiment [8], 21.7 µM (active); in experiment [9], 21.7 µM (active). For the same compound, the Potency entry in experiment [6] is “inactive”.
